Compounds with a hit are over-represented: about 4.1% of the library has one in this group of screens.
hgDAF-12 ag: agonists of H. glycines DAF-12 nuclear receptor; HEK293 GAL4-hgDAF12 UAS-luciferase reporter, agonist luminescence; normalized to butyrate control; activation, % at 6.8 µM; 1.8% of 370,000 active;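 active means activation above a cutoff set at the mean of all screened compounds plus 3 SD, cut at about 10% in these data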
ssDAF12 agonist: S. stercoralis DAF-12 activation, primary screen; HEK293 ssDAF-12/GRIP1 lit1-tk-luc reporter, luminescence; % of 3 µM dafachronic acid response; activation, % at 6.8 µM; 1% of 370,000 active; AID 652126;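 active means activation above the mean over all tested compounds plus 3 SD, cut at about 0.9% in these data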
DAX1 inh-1: DAX1 (NR0B1) inhibition, primary screen. HEK293T StAR-luciferase reporter, SF-1/DAX-1 repression relief. inhibition, % at 6.8 µM. 1.1% of 370,000 active;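 active means inhibition above the mean over all tested compounds plus 3 SD, cut at about 3.6% in these data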;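 further: higher inhibition means more luminescence from relief of DAX-1 repression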
DAX1 inh-2: inhibits human nuclear receptor DAX1; P51843; HEK293 Gal4-DAX1 luciferase reporter, luminescence; inhibition, % at 6.75 µM; 0.99% of 340,000 active;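 active means inhibition above the mean over all tested compounds plus 3 SD, cut at about 4.2% in these data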;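 further: inhibition shows as a rise in luminescence from relieved DAX1 repression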
Target sequence (P51843 207-470 limits assumed): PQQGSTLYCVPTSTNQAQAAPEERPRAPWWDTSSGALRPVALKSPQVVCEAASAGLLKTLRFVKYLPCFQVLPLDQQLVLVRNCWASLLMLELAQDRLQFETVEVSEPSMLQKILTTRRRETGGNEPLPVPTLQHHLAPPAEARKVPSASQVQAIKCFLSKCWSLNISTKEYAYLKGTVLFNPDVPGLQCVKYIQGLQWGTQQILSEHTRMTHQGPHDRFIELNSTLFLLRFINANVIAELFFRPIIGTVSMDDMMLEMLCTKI
hcDAF12 agonist: activates DAF-12 receptor from parasite H. contortus; HEK293 hcDAF-12 lit1-tk-luc reporter, luminescence; 0% DMSO, 100% Δ7-dafachronic acid; activation, % at 6.8 µM; 1.4% of 370,000 active; AID 652067;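 active means activation above the mean of all tested compounds plus 3 SD, cut at about 5.5% in these data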
DAX1 inh confirm: confirmation of human DAX1 (NR0B1) inhibitors | shares compounds with DAX1 inh-1 | inhibition, % at 6.8 µM | 87% of 2,400 active | HEK293T StAR-promoter luciferase reporter, SF-1/DAX-1 repression;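 active means inhibition above the average of every tested compound plus 3 SD, cut at about 3.8% in these data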;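 further: active compounds raise luminescence by relieving repression of the StAR reporter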
Target sequence (P51843 whole entry, looked up): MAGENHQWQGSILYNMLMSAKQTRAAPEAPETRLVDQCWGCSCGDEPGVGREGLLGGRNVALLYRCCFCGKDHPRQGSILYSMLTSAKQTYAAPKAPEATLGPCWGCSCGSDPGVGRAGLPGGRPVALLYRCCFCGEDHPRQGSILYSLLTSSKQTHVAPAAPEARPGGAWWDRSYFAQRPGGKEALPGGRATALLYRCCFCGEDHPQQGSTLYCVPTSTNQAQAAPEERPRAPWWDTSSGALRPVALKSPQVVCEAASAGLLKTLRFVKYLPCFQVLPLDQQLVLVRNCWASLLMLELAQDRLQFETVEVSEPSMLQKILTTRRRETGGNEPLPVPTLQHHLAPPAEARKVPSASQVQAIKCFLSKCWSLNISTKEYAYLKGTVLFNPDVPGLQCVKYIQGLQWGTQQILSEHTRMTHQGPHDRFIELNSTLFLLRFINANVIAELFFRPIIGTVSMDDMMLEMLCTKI
SF1 mutant ctr: nonselective inhibitor or artifact in SF-1 mutant DAX1 counter-screen; shares compounds with DAX1 inh-1; HEK293 StAR-luciferase, SF-1 AF2 mutant, luminescence; inhibition, % at 6.8 µM; 78% of 2,400 active; AID 652136;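 active means inhibition above the mean of all tested compounds plus 3 SD, cut at about 3% in these data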
LXRb hcDAF ctr: LXR-beta agonism as hcDAF-12 counter-screen; shares compounds with hcDAF12 agonist; HEK293 Gal4-LXR tk-luc reporter, luminescence, 24 h; normalized: DMSO 0%, positive control 100%; activation, % at 6.8 µM; 3,400 tested, under 10 active; AID 743027;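 active means mean percent activation of the reporter above a cutoff set as the average over tested compounds plus their standard deviation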
hcDAF12 conf: confirmation of H. contortus DAF-12 agonists | AID 743032 | HEK293 hcDAF-12 lit1-tk-luc reporter, luminescence; % of Δ7-dafachronic acid response | shares compounds with hcDAF12 agonist | activation, % at 6.8 µM | 61% of 3,400 active;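 active means mean activation across triplicate tests above the threshold derived from the earlier primary screen, cut at about 5.5% in these data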
hgDAF12 conf: confirmation of H. glycines DAF-12 agonists | 80% of 3,300 active | shares compounds with hgDAF-12 ag | HEK293 GAL4-hgDAF12 luciferase reporter, agonist mode; percent of butyrate response | activation, % at 6.8 µM;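 active means mean activation over triplicate wells above the hit cutoff derived from the earlier primary screen, cut at about 11% in these data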
LXRb DAF12 ctr: activates human LXR-beta, counter-screen for DAF-12 agonists; shares compounds with hgDAF-12 ag; HEK293 Gal4-LXR luciferase reporter, 24 h; activation, % at 6.8 µM; 3,300 tested, under 10 active; AID 743051;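 active means mean activation of the triplicate above a set limit carried over from the primary screen, none filed active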
Of the large screens only hits and unclear results are named; the others gave an inactive call (follow-up assays come after a bar, where shown); ! = not active in a repeat.

C/C(N)=C(/C#N)C(=O)CSc1nnc(-c2ccc(OC(F)F)cc2)o1	hgDAF-12 ag 19.7, DAX1 inh-1 4.8, DAX1 inh-2 6.3!, hcDAF12 agonist 6.8! | DAX1 inh confirm 10.6 | SF1 mutant ctr 8.2 | LXRb hcDAF ctr inactive | hcDAF12 conf 7.3 | hgDAF12 conf 13.5 | LXRb DAF12 ctr inactive
S=C(c1ccc(-c2ccc(Cl)cc2)o1)N1CCCCC1	hgDAF-12 ag 15, DAX1 inh-1 5.3, DAX1 inh-2 4.8 | DAX1 inh confirm 15 | SF1 mutant ctr 9.0 | hgDAF12 conf 20 | LXRb DAF12 ctr inactive
COc1cc(OC)c(C(=O)NCC(c2cccs2)N(C)C)cc1OC (configuration not stated)	none (no result: hgDAF-12 ag, ssDAF12 agonist, DAX1 inh-1, hcDAF12 agonist)
CSCc1ccc(C(=O)Nc2ccc(C(N)=O)cc2)cc1	hgDAF-12 ag 13.3, DAX1 inh-1 5.3 | DAX1 inh confirm 9.6 | SF1 mutant ctr 5.0 | hgDAF12 conf 13.1 | LXRb DAF12 ctr inactive
COc1cccc(C(O)c2nc(-c3cc(F)cc(F)c3)cs2)c1 (configuration not stated)	none (no result: DAX1 inh-2)
COc1cccc(C(=O)Nc2nnc(-c3ccccc3)s2)c1OC	hgDAF-12 ag 18.8, DAX1 inh-1 5.5, hcDAF12 agonist 7.0 | DAX1 inh confirm 7.6 | SF1 mutant ctr 4.0 | LXRb hcDAF ctr inactive | hcDAF12 conf inactive | hgDAF12 conf 14.4 | LXRb DAF12 ctr inactive
O=C(CSc1nnc(-c2csc3c2CCCC3)o1)Nc1ccccc1	hgDAF-12 ag 17.7, ssDAF12 agonist 2.1, DAX1 inh-1 10.4, hcDAF12 agonist 14.3 | DAX1 inh confirm 19.1 | SF1 mutant ctr 7.2 | LXRb hcDAF ctr inactive | hcDAF12 conf 18.9 | hgDAF12 conf 16.0 | LXRb DAF12 ctr inactive
COc1ccc(C(=O)NC(=O)Nc2cc(C)ccn2)cc1	DAX1 inh-1 6.6, hcDAF12 agonist 7.7 | DAX1 inh confirm inactive | SF1 mutant ctr inactive | LXRb hcDAF ctr inactive | hcDAF12 conf inactive
COc1ccc(NC(=O)Nc2cc(C)ccn2)cc1	hgDAF-12 ag 19, DAX1 inh-1 5.0, hcDAF12 agonist 7.3 | DAX1 inh confirm 17 | SF1 mutant ctr 8.2 | LXRb hcDAF ctr inactive | hcDAF12 conf 8.9
CCN1CCCC1CNC(=O)c1[nH]c2ccc(OC)cc2c1C (configuration not stated)	none
Cc1ccc(C(=O)Nc2ccc(-c3csc(C)n3)cc2)cc1	none
CCc1ccc(-c2cnc3ccccc3n2)cc1NC(=O)CNC(=O)c1ccccc1	hgDAF-12 ag 19.5, ssDAF12 agonist 1.1, hcDAF12 agonist 13.1 | LXRb hcDAF ctr inactive | hcDAF12 conf 6.6 | hgDAF12 conf inactive | LXRb DAF12 ctr inactive
CCNC1CCS(=O)(=O)C1 (configuration not stated)	none
CNC(=S)Nc1ccc(-c2nc3ccc(C)cc3s2)cc1	hgDAF-12 ag 18, ssDAF12 agonist 1.8, DAX1 inh-1 5.9, hcDAF12 agonist 7.3 | DAX1 inh confirm 12 | SF1 mutant ctr 6.2 | LXRb hcDAF ctr inactive | hcDAF12 conf 8.9 | hgDAF12 conf 24 | LXRb DAF12 ctr inactive
Cn1c(=O)cc(OCCCC(=O)Nc2cccc(Cl)c2)c2ccccc21	none (no result: DAX1 inh-2)
CSc1nc(-c2ccc(Cl)cc2)nc(N)c1C#N	none (no result: DAX1 inh-2)
CCOc1ccc(CNC(=O)c2cccc(NC(=O)C3=C(C)OCCS3)c2)cc1	none
COc1ccc2oc(C(=O)c3ccccc3)c(N)c2c1	hgDAF-12 ag 15.2, hcDAF12 agonist 7.4 (no result: DAX1 inh-2) | LXRb hcDAF ctr inactive | hcDAF12 conf 6.7 | hgDAF12 conf 20.1 | LXRb DAF12 ctr inactive
CCC(C)(C)NC(=S)Nc1ccc(-c2nc3ccc(C)cc3s2)cc1	hgDAF-12 ag 20, ssDAF12 agonist 0.9, DAX1 inh-1 8.4, hcDAF12 agonist 9.1 | DAX1 inh confirm 16 | SF1 mutant ctr 7.6 | LXRb hcDAF ctr inactive | hcDAF12 conf 5.7 | hgDAF12 conf 19 | LXRb DAF12 ctr inactive
Cc1ccnc(SCc2cc(=O)c(OC(=O)c3ccc(C#N)cc3)co2)n1	none (no result: DAX1 inh-1, DAX1 inh-2)
O=S(=O)(c1ccccc1F)N1CCC(c2nc3ccccc3o2)CC1	none (no result: DAX1 inh-2)
O=C(CCN1C(=O)C2CCCCC2C1=O)Nc1nc2ccc(F)cc2s1 (configuration not stated)	DAX1 inh-1 4.7, hcDAF12 agonist 6.9 | DAX1 inh confirm 13.1 | SF1 mutant ctr 3.5 | LXRb hcDAF ctr inactive | hcDAF12 conf 15.3
O=C(c1ccccc1)C1C(=O)c2ccccc2C1=O	none
CN(c1ccc(O)cc1)c1nc(-c2cccs2)cs1	hgDAF-12 ag 18.6, DAX1 inh-1 7.7 | DAX1 inh confirm 8.7 | SF1 mutant ctr 3.6 | hgDAF12 conf 14.2 | LXRb DAF12 ctr inactive
COc1cccc(CNC(=O)CCCN2C(=O)COc3ccc(C)cc32)c1OC	none (no result: DAX1 inh-2)
O=C(O)c1ccc(/C=N/Nc2ccc(F)cc2F)cc1	hgDAF-12 ag 21, ssDAF12 agonist 2.5, DAX1 inh-1 12, hcDAF12 agonist 9.8 | DAX1 inh confirm 20 | SF1 mutant ctr 5.5 | hgDAF12 conf 21 | LXRb DAF12 ctr inactive
COC(=O)C1=C(C)N(Cc2ccccc2C(F)(F)F)C(=NCc2ccc3c(c2)OCO3)NC1c1ccc(Cl)cc1 (configuration not stated)	none (no result: DAX1 inh-2)
Cc1ccccc1-c1nnc(SCc2ccccc2)o1	none
O=C(NC1CCCCCC1)c1cccc(N2CCCC2=O)c1	hgDAF-12 ag 13.4, hcDAF12 agonist 7.8 | LXRb hcDAF ctr inactive | hcDAF12 conf 10.3 | hgDAF12 conf 12.9 | LXRb DAF12 ctr inactive
Cc1ccc(NC(=O)NNC(=O)CCn2nc(C)c([N+](=O)[O-])c2C)cc1C	none (no result: DAX1 inh-2)
